Unmarked numbers belong to inactive results. Records with an inconclusive call do not appear. Entries that show only a call come without a potency. Calls of active or inactive are those of the source. Unless noted, calls come from the whole dose curve; as a rule, active = well fitted curve in the direction sought with a large enough effect in the repeat runs; inconclusive = weak or mixed curves; inactive = no such curve, though single readings can be large; an effect the other way counts as inactive or inconclusive.
Tests used:
[1] = qHTS assay to identify small molecule agonists of the estrogen receptor alpha (ER-alpha) signaling pathway in the presence of an antagonist - cell viability counter screen (AID 1259386);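 note: series mostly up to about 92 µM; cells exposed to compounds for 22 h at 37 °C before the viability read; nearly all actives have a fitted effect of over 30% in size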
Method in brief: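 VM7Luc4E2, stripped-serum pre-culture 5 d; 24hr plating; +ICI-182,780 10.0nM final; cpds 15 conc, 22hr, 37C/5% CO2; CellTiter-Fluor added at 21hr, fluorescence 1hr later.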

[2] = target: Progesterone receptor (Homo sapiens) (UniProt P06401); experiment: qHTS assay to identify small molecule agonists of the progesterone receptor (PR) signaling pathway (AID 1346784; calls by dose curve; note: nearly all actives have a fitted effect of over 30% in size)
Method in brief: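 Seed PR-UAS-bla HEK 293T cells (2% charcoal-stripped FBS), incubate 6 hr at 37C; add compounds in DMSO, 16 hr at 37C; add LiveBLAzer B/G substrate, 2 hr RT; read fluorescence intensity.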

[3] = target: Progesterone receptor (Homo sapiens) (UniProt P06401); experiment: qHTS assay to identify small molecule antagonists of the progesterone receptor (PR) signaling pathway (AID 1346795; active = well fitted inhibition curve with a large enough effect in the signal ratio in the repeat runs, not every such curve was filed as active; the % refers to the signal ratio)
Method in brief: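 Screening used a GripTite HEK293T line with PR-responsive UAS-beta-lactamase. Cells were challenged with compound in the presence of 1 nM R5020 final for 16 hr at 37C; B/G FRET substrate, 2 hr room temperature, fluorescence.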

[4] = qHTS assay to identify small molecule agonists of the progesterone receptor (PR) signaling pathway - cell viability counter screen (AID 1346799; calls by dose curve; note: nearly all actives have a fitted effect of over 45% in size)
Method in brief: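 Using the same plates as the PR reporter screen, HEK293T PR-UAS-bla cells received compounds for 16 hr at 37C and were then lysed with CellTiter-Glo; luminescence was read 30 min later at room temperature.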

[5] = qHTS assay to identify small molecule antagonists of the TGF-beta/Smad signaling pathway - cell viability counter screen (AID 1346824); note: nearly all actives have a fitted effect of over 50% in size
Method in brief: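 SBE-bla HEK 293T cells were plated overnight at 37 C, then given compounds in DMSO plus TGF-beta1 (added as 0.25 ng/mL solution) for 5 hr. After the bla read, CellTiter-Glo was added to the same wells and luminescence read after 30 min at room temperature.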

[6] = qHTS assay to identify small molecule agonists of the TGF-beta/Smad signaling pathway - cell viability counter screen (AID 1346829); note: top concentration of the series differs between compounds; nearly all actives have a fitted effect of over 45% in size
Method in brief: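 HEK 293T SBE-bla line, 5 hr compound exposure at 37 C, multiplexed CellTiter-Glo viability read by luminescence.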

[7] = qHTS assay to identify small molecule agonists of the TGF-beta/Smad signaling pathway (AID 1346859; active = well fitted activation curve with a large enough effect in the signal ratio in the repeat runs, not every such curve was filed as active; the % refers to the signal ratio; note: series mostly up to about 77 µM)
Method in brief: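 Beta-lactamase reporter activity downstream of Smad binding elements was measured in stably transfected HEK 293T cells; compounds were incubated for 5 hr, substrate for 2 hr at room temperature.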

[8] = target: Thyrotropin-releasing hormone receptor (Homo sapiens) (UniProt P34981); experiment: qHTS assay to identify small molecule antagonists of the thyrotropin-releasing hormone receptor (TRHR) signaling pathway (AID 1346877; active = well fitted inhibition curve with a large enough effect in the repeat runs, not every such curve was filed as active; note: series mostly up to about 51 µM)
Method in brief: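 Intracellular calcium fluorescence, read kinetically every second over 3 min, reports TRH-evoked signalling in HEK293 cells carrying TRHR. Test compounds were added 5 min ahead of a 1 nM TRH challenge.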

[9] = Human pregnane X receptor (PXR) small molecule agonists, qHTS cell viability counter screen (AID 1346977); note: nearly all actives have a fitted effect of over 50% in size
Method in brief: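 After a 5hr pre-incubation, PXR-Luc HepG2 cells received compounds plus positive control in DMSO and were kept 24hr at 37C. Cell viability was quantified by fluorescence from CellTiter-Fluor added for the final hour.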

[10] = Caspase-3/7 induction in HepG2 cells by small molecules, qHTS assay (AID 1346978); note: nearly all actives have a fitted effect of over 15% in size
Method in brief: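 Wild-type HepG2 cells (2,000/well) were settled 5 h at 37 C, 5% CO2, then exposed to compounds in DMSO for 17 h. Caspase-3/7 activity was read by luminescence 30 min after adding Caspase-Glo 3/7 reagent at room temperature.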

[11] = Caspase-3/7 induction in CHO-K1 cells by small molecules, qHTS cell viability counter screen (AID 1346979); note: nearly all actives have a fitted effect of over 35% in size
Method in brief: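 Multiplexed with Caspase-Glo 3/7 in CHO-K1 cells, this counter screen added CellTiter-Fluor after 16hr of compound exposure and recorded fluorescence 1hr later.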

[12] = Caspase-3/7 induction in CHO-K1 cells by small molecules, qHTS assay (AID 1346980); note: nearly all actives have a fitted effect of over 15% in size
Method in brief: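 Wild-type cells were seeded at 1,500 per well and settled 5 hr at 37 C, 5% CO2, then exposed to DMSO-dissolved compounds for 17 hr. Caspase-Glo 3/7 reagent was added, and luminescence was read after 30min at room temperature.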

[13] = Caspase-3/7 induction in HepG2 cells by small molecules, qHTS cell viability counter screen (AID 1346981); note: series mostly up to about 92 µM; nearly all actives have a fitted effect of over 30% in size
Method in brief: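 HepG2, WT, 2,000 cells/well; 5 hr pre-incubation 37 C/5% CO2; compound pin-transferred from DMSO; 16 hr exposure; CellTiter-Fluor, 1 hr; fluorescence read.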

[14] = target: Nuclear receptor subfamily 1 group I member 2 (Rattus norvegicus) (UniProt Q9R1A7); experiment: Rat pregnane X receptor (rPXR) activation by small molecules, qHTS assay (AID 1346983); conditions: rPXR luciferase reporter cells, One-Glo luminescence, 24 h; hits give high values; note: nearly all actives have a fitted effect of over 20% in size
Method in brief: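 Cell-based rPXR luciferase reporter assay, 2,000 cells per well, rested 5hr at 37 C before compound addition in DMSO, then 24 hr at 37 C. One-Glo reagent was added and luminescence read after 30 min at room temperature.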

[15] = target: Nuclear receptor subfamily 1 group I member 2 (Homo sapiens) (UniProt O75469); experiment: CYP3A4 induction through human pregnane X receptor (PXR) by small molecules, qHTS assay (AID 1346984); note: nearly all actives have a fitted effect of over 40% in size; note: potency is the fitted concentration of half-maximal effect
Method in brief: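 Luminescence readout: luciferase signal after One-Glo (30 min, room temperature), following 3 h at 37C with 3uM final Luciferin-IPA P450 substrate. Cells were DPX-2 (HepG2, PXR/CYP3A4-luc co-transfected) dosed for 24 h.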

[16] = target: Nuclear receptor subfamily 1 group I member 2 (Homo sapiens) (UniProt O75469); experiment: Human pregnane X receptor (PXR) activation by small molecules, qHTS assay (AID 1346985); note: nearly all actives have a fitted effect of over 40% in size; note: potency is the fitted concentration of half-maximal effect
Method in brief: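 DPX-2 cells (HepG2 co-transfected with a PXR response element and a CYP3A4-promoter luciferase construct) were seeded at 2,000 per well, rested 5 hr at 37C, then exposed to DMSO-dissolved compounds for 24 hr. Activation was read as luciferase luminescence.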

[17] = target: Acetylcholinesterase (Homo sapiens) (UniProt P22303); experiment: Acetylcholinesterase (AChE) small molecule antagonists: colormetric cell-based qHTS assay (AID 1347395; calls by dose curve; note: nearly all actives have a fitted effect of over 30% in size; note: potency is the fitted concentration of half-maximal effect)
Method in brief: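 In this cell-based qHTS, attached SH-SY5Y cells were treated with test chemicals for 30 min, after which acetylthiocholine hydrolysis was followed by DTNB colour development over 90 min at 37 C.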

[18] = qHTS assay to identify small molecule antagonists of the progesterone receptor (PR) signaling pathway - cell viability counter screen (AID 1346798); note: series mostly up to about 92 µM; nearly all actives have a fitted effect of over 50% in size
Method in brief: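 Measures cytotoxicity in parallel with the PR antagonist reporter read: HEK293T PR-UAS-bla cells get compound and R5020 for 16 hr, and remaining viable cells are quantified by CellTiter-Glo luminescence.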

[19] = target: Thyrotropin-releasing hormone receptor (Homo sapiens) (UniProt P34981); experiment: qHTS assay to identify small molecule agonists of the thyrotropin-releasing hormone receptor (TRHR) signaling pathway (AID 1346891; calls by dose curve;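 note: HEK293 cells expressing TRHR with calcium dye readout; series mostly up to about 58 µM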)
Method in brief: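 Overnight-plated (18 h, 37 °C, 5% CO2) TRHR-Hek293 cells; 2 h calcium dye at 37 °C; compound in DMSO; 3-min kinetic fluorescence read.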

[20] = target: Nuclear receptor subfamily 1 group I member 2 (Homo sapiens) (UniProt O75469); experiment: Human pregnane X receptor (PXR) small molecule agonists, qHTS assay (AID 1346982); note: nearly all actives have a fitted effect of over 35% in size; note: potency is the fitted concentration of half-maximal effect
Method in brief: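 Luciferase signal from ONE-Glo (30 min, room temperature) measured activation of hPXR-driven CYP3A4 reporter expression in PXR-Luc HepG2 cells treated with compounds for 24 hr at 37 C.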

Thyrotropin-releasing hormone receptor (Homo sapiens), sequence (P34981 whole entry, looked up): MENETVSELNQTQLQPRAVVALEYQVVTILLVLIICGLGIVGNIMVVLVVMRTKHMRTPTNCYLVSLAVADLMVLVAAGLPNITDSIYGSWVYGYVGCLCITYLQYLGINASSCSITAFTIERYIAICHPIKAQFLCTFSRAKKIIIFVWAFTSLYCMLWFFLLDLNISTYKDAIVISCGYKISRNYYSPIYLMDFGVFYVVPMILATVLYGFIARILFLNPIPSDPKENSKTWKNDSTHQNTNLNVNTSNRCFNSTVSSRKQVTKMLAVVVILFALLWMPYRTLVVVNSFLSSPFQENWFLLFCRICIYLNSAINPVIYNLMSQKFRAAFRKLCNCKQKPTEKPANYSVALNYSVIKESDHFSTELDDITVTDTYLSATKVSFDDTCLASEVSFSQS
Progesterone receptor (Homo sapiens), sequence (P06401 whole entry, looked up): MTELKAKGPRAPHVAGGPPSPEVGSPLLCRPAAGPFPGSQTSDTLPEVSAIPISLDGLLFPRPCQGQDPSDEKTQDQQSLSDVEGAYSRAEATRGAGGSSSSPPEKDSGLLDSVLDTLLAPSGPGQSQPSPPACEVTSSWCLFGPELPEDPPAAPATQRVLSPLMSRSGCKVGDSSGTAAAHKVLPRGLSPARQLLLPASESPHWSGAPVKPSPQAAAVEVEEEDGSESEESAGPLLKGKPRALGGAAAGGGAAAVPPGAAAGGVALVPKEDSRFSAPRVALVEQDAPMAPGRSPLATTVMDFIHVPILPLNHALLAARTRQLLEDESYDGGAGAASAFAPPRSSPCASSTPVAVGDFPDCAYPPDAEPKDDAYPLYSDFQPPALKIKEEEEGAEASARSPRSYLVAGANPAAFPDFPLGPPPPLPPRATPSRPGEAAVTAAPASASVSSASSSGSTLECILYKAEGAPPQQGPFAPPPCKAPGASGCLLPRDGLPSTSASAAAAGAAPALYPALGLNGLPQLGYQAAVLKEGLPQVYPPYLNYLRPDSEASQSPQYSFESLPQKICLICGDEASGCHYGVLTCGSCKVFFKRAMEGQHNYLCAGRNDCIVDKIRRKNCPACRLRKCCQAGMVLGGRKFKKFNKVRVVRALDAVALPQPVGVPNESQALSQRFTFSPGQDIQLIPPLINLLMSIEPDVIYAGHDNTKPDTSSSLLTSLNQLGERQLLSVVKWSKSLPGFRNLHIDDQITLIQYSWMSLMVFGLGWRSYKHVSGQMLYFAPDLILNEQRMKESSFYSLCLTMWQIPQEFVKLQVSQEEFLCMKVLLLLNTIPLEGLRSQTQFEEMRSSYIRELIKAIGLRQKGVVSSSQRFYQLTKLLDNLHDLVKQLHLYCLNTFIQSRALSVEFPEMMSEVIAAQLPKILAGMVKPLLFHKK
Nuclear receptor subfamily 1 group I member 2 (Homo sapiens), sequence (O75469 whole entry, looked up): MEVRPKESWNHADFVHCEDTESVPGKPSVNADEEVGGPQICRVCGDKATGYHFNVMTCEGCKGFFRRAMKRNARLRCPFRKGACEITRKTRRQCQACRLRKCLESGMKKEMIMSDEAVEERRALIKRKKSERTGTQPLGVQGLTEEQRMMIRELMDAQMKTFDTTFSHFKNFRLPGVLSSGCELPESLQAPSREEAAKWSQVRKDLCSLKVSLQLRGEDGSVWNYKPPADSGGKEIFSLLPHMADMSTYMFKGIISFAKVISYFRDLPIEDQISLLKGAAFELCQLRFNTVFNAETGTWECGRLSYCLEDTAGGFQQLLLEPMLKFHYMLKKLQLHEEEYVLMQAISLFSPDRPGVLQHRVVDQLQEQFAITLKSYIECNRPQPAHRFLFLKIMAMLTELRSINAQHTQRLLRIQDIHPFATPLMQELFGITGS
Nuclear receptor subfamily 1 group I member 2 (Rattus norvegicus), sequence (Q9R1A7 whole entry, looked up): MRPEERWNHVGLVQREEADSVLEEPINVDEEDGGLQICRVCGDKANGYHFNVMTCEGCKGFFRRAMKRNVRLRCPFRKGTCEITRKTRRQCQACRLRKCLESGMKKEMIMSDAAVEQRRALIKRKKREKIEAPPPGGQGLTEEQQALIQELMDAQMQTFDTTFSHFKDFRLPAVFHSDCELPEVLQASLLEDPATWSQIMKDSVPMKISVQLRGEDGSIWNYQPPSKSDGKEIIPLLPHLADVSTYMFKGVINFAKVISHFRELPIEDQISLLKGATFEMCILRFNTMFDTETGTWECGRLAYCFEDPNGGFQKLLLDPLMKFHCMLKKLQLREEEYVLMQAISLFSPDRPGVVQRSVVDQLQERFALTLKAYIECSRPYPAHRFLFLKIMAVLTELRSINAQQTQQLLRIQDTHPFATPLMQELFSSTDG
Acetylcholinesterase (Homo sapiens), sequence (P22303 whole entry, looked up): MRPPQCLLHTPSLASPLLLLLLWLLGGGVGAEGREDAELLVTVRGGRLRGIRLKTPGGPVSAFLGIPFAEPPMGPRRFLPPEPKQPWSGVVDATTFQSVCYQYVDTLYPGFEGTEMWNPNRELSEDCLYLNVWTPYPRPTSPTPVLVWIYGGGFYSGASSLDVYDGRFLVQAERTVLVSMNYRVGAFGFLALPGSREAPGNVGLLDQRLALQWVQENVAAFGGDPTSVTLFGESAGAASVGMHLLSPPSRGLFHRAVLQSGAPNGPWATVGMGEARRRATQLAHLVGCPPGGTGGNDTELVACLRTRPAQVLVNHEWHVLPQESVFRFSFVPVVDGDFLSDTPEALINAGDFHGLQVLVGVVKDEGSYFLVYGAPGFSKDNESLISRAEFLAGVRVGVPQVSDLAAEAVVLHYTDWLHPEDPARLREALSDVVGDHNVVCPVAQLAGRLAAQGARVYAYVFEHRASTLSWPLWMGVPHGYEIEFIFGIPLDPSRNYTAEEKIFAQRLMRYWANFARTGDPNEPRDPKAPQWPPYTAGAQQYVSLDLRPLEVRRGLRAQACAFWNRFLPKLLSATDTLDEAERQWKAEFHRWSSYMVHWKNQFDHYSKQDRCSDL

| SMILES | Potency [1] | Potency [2] | Potency [3] | Potency [4] | outcome [5] | Potency [6] | outcome [7] | Potency [8] | Potency [9] | outcome [10] | Potency [11] | outcome [12] | Potency [13] | max activation [14] | Potency [15] | Potency [16] | Potency [17] | Potency [18] | outcome [19] | Potency [20] |
| --- | --- | --- | --- | --- | --- | --- | --- | --- | --- | --- | --- | --- | --- | --- | --- | --- | --- | --- | --- | --- |
| CC[C@@H](CO)NC(=O)[C@@H]1C=C2c3cccc4c3c(cn4C)C[C@H]2N(C)C1 | inactive | inactive | inactive | inactive | inactive | inactive | inactive | inactive | inactive | inactive | inactive | inactive | inactive | 4.36% | inactive | inactive | 2.45 µM (active) |  |  |  |
| CN(CCO)CCO | inactive | inactive |  | inactive | inactive | inactive | inactive | inactive | inactive | inactive | inactive | inactive | inactive |  |  |  | inactive | inactive | inactive | inactive |
| C#CC(C)(C)O | inactive | inactive | inactive | inactive | inactive | inactive | inactive |  | inactive | inactive | inactive | inactive | inactive |  |  |  | inactive |  |  |  |
| O=P(O)(O)c1ccccc1 | inactive | inactive |  | inactive | inactive | inactive | inactive | inactive | inactive | inactive | inactive | inactive | inactive |  |  |  | inactive | inactive | inactive | inactive |
| CCC(=O)OC1(c2ccccc2)CCN(C)CC1 | inactive | inactive |  | inactive | inactive | inactive | inactive | inactive | inactive | inactive | inactive | inactive |  |  |  |  |  | inactive | inactive | inactive |
| CC(C)N(Cc1ccccc1)C(=O)C(C)(C)C | inactive | inactive | inactive |  | inactive | inactive |  | inactive | inactive | inactive | inactive |  | inactive |  |  |  | inactive |  | inactive | inactive |
| C=CC(=O)OCCN(C)C | inactive | inactive | inactive | inactive | inactive | inactive | inactive |  | inactive | inactive | inactive |  |  |  |  |  | inactive |  |  | inactive |
| CC1=C2[C@H]3OC(=O)[C@@H](C)[C@@H]3CC[C@@]2(C)C=CC1=O | inactive | inactive |  | inactive | inactive | inactive | inactive | inactive | inactive | inactive | inactive | inactive | inactive | 8.61% | 11.2 µM (active) | 2.82 µM (active) | inactive | inactive | inactive | 7.5 µM (active) |
| NCCOS(=O)(=O)O | inactive | inactive | inactive | inactive | inactive | inactive |  | inactive | inactive | inactive | inactive |  | inactive |  |  |  | inactive |  | inactive | inactive |
| O=c1[nH]c2ccccc2n1C1CCNCC1 | inactive | inactive | inactive | inactive | inactive | inactive |  | inactive | inactive | inactive | inactive |  | inactive |  |  |  | inactive |  | inactive | inactive |
| O=c1[nH]oc2c1CCNC2 | inactive | inactive | inactive | inactive | inactive | inactive | inactive |  | inactive | inactive |  | inactive | inactive |  |  |  | inactive |  |  | inactive |
| Clc1ccc(C(Cl)(Cl)Cl)cn1 | inactive | inactive | inactive |  | inactive | inactive |  | inactive | inactive | inactive |  | inactive | inactive |  |  |  | inactive |  |  | inactive |
| C(COCC1CO1)OCC1CO1 (stereo unspecified) | inactive | inactive | inactive | inactive |  | inactive | inactive | inactive | inactive | inactive | inactive |  | inactive |  |  |  | inactive |  | inactive | 48.6 µM (active) |
| Clc1nc(Cl)nc(Nc2ccccc2Cl)n1 | inactive | inactive |  | inactive | inactive | inactive | inactive | inactive | inactive | inactive | inactive | inactive | inactive |  |  |  | inactive | inactive | inactive |  |
| NC(=O)CS(=O)C(c1ccccc1)c1ccccc1 (stereo unspecified) | inactive | inactive |  | inactive | inactive | inactive | inactive | inactive | inactive | inactive | inactive | inactive | inactive | -0.488% | inactive | inactive | inactive | inactive | inactive | inactive |
